Most compounds without a hit are left out; they make up all but 8% or so of the library.
HT1080 IDH1KD tx: kills HT-1080 cells with IDH1 knockdown. HT-1080 IDH1 knockdown viability, ATP luminescence, 48 h. Potency, µM (titrated, usually from 46.1 µM), hits mostly cytotoxic. actives 2% (n = 360,000)
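After a 2 h attachment period, IDH1KD HT-1080 cells took pin-transferred compound for 48 h at 37 °C; ATP-based luminescence after 10 min room-temperature reagent incubation reported viability.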
MCF10A rerep: inducers of DNA re-replication in MCF 10A breast cells; MCF 10A DNA re-replication, Hoechst nuclear intensity, 48 h; Potency, µM (top dose mostly 46.1 µM), usual class: activators; actives 2.9% (n = 350,000); AID 624296; further: nearly all actives have a fitted effect of over 50% in size
HT1080-NT tox: kills 2HG-producing HT-1080-NT fibrosarcoma cells. HT-1080-NT fibrosarcoma viability, CellTiter-Glo ATP luminescence, 48 h. Potency, µM (top dose mostly 46.1 µM), hits mostly cytotoxic. actives 1.6% (n = 360,000). AID 686970;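 further: NT is the 2HG producing partner of a matched IDH1 knockdown line; nearly all actives have a fitted effect of over 55% in size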
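Luminescent CellTiter-Glo readout after 48 hours of compound exposure at 37 degrees C defined viability of HT-1080-NT cells. Activity was normalized to DMSO wells and cell-free media wells; concentration-response curves were fitted and assigned curve classes.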
SW480 rereplic: induces DNA re-replication in SW480 colon adenocarcinoma cells; SW480 DNA re-replication, Hoechst DNA content imaging, 48 h; Potency, µM (series often up to 46.1 µM), actives largely listed as activators; actives 1.8% (n = 340,000); AID 624297; further: nearly all actives have a fitted effect of over 55% in size
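Readout is total intensity of Hoechst-stained nuclei, excited at 405 nm and collected at 500-530 nm. Compound treatment lasted 48 hr at 37 C in 5% CO2 before staining.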
KB-3-1 tox: KB-3-1 parental cell cytotoxicity; KB-3-1 viability, CellTiter-Glo ATP luminescence, 72 h; Potency, µM (top dose mostly 46.1 µM), usual class: cytotoxic; actives 1.4% (n = 400,000); AID 1347075; further: nearly all actives have a fitted effect of over 60% in size
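Luminescent ATP read-out (CellTiter-Glo) measures survival of drug-naive KB-3-1 cells after 72 h compound exposure at 37 °C. Titration series was screened from lowest to highest concentration, with DMSO vehicle plates as background controls.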
KB-V1 MDR tox: KB-V1 MDR subline cytotoxicity; KB-V1 MDR cells viability, CellTiter-Glo, 72 h; Potency, µM (highest dose often 46.1 µM), actives largely listed as cytotoxic; actives 3.4% (n = 400,000); AID 1347076; further: nearly all actives have a fitted effect of over 60% in size
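KB-V1 MDR subline cells in DMEM (phenol-red free, 10% FBS) exposed to compounds in qHTS concentration series for 72 h at 37 degrees C. Viability read by CellTiter-Glo luminescence; concentration-effect curves fitted after normalization and correction.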
Of the large screens only hits and unclear results are named; the others gave an inactive call. The call rests on the fitted dose curve; in most records, active means well fitted curve in the direction sought with a large enough effect; inconclusive means small, poorly fitted or top-dose-only effect, or another doubt; inactive means no such curve, though single readings can be large; an effect the other way counts as inactive or inconclusive.

COc1ccccc1-c1n[nH]nc1C1=CC(=O)C[C@H](c2ccc(F)cc2)C1	none (no result: MCF10A rerep, SW480 rereplic)
C=CCn1c(=N)n(CC(=O)c2ccc(Br)s2)c2ccccc21	SW480 rereplic inconclusive, KB-3-1 tox 14.6µM
CCC(c1nnnn1-c1ccc2c(c1)OCCO2)N1CCN(c2ccccc2OC)CC1 (stereo not given)	HT1080 IDH1KD tx inconclusive, KB-3-1 tox inconclusive, KB-V1 MDR tox 7.3µM (no result: MCF10A rerep, SW480 rereplic)
O=c1[nH]c(C2CCN(S(=O)(=O)c3cccc(C(F)(F)F)c3)CC2)nc2c1nnn2Cc1cccc(F)c1	HT1080 IDH1KD tx 21µM, MCF10A rerep inconclusive, HT1080-NT tox 21µM, KB-3-1 tox inconclusive, KB-V1 MDR tox inconclusive
Fc1cccc(/C=N/Nc2nccnc2Cl)c1	HT1080 IDH1KD tx 15µM, HT1080-NT tox 12µM, KB-3-1 tox inconclusive, KB-V1 MDR tox 5.8µM
CN(C)c1ccc(CNC(=O)c2ccc(NC(=O)N3CCCCc4ccccc43)cc2)cc1	none (no result: HT1080 IDH1KD tx, MCF10A rerep, HT1080-NT tox, SW480 rereplic)
OC(c1ccc(F)cc1)c1nc(-c2ccc(F)c(Cl)c2)cs1 (stereo not given)	HT1080 IDH1KD tx inconclusive, HT1080-NT tox inconclusive (no result: MCF10A rerep, SW480 rereplic)
CC(=O)NC(Nc1nc2c(s1)CCCC2)(C(F)(F)F)C(F)(F)F	SW480 rereplic 4.1µM
COc1ccccc1NC(=O)N(Cc1ccc2c(c1)OCO2)Cc1nc2ccccc2c(=O)[nH]1	none
COc1ccc(NC(=O)COc2ccc(/C=C/c3cc[n+](C)cc3)cc2OC)cc1	MCF10A rerep inconclusive, SW480 rereplic 8.2µM, KB-3-1 tox inconclusive
N#Cc1ccccc1NC(=O)CSc1nnc(-c2ccccc2)n1-c1ccccc1	MCF10A rerep inconclusive, SW480 rereplic 23.1µM, KB-3-1 tox inconclusive, KB-V1 MDR tox 14.6µM
CN1c2ccc(Cl)cc2-c2nc(SCC(=O)NCc3ccc(F)cc3)ncc2S1(=O)=O	none (no result: HT1080 IDH1KD tx, MCF10A rerep, HT1080-NT tox, SW480 rereplic)
CC(C)Oc1ccc(CN2CCCC(CO)(Cc3ccc(F)cc3)C2)cc1 (stereo not given)	HT1080 IDH1KD tx 29µM, HT1080-NT tox inconclusive, SW480 rereplic inconclusive
COCCn1c(C)cc(C(=O)CN2CCCCC2)c1C	none
CC(C)C(=O)N1CCN(c2ccc(NC(=O)c3ccc([N+](=O)[O-])o3)cc2Cl)CC1	HT1080 IDH1KD tx inconclusive, MCF10A rerep inconclusive, HT1080-NT tox 7.31µM, KB-3-1 tox inconclusive, KB-V1 MDR tox inconclusive
CCCNC(=O)CSc1nc(-c2cccs2)cc(C(F)(F)F)n1	KB-V1 MDR tox inconclusive
c1ccc(CN2CCC(=NNc3nc4ccccc4[nH]3)CC2)cc1	HT1080 IDH1KD tx inconclusive, MCF10A rerep inconclusive, SW480 rereplic 23µM
Cc1ccc2nc(-c3cccc(NC(=O)c4cccc5ccccc45)c3)oc2c1	none (no result: HT1080 IDH1KD tx, MCF10A rerep, HT1080-NT tox, SW480 rereplic)
COc1cc(C(C[N+](=O)[O-])c2c(-c3ccccc3)cc3ccccn23)cc(OC)c1OC (stereo not given)	MCF10A rerep inconclusive, HT1080-NT tox inconclusive, SW480 rereplic 12µM, KB-3-1 tox inconclusive
CC(=O)c1ccc(NC(=O)C2CCCN(c3ncnc4c3nc3n4CCCCC3)C2)cc1 (stereo not given)	none
Cc1cc(=O)n(CC(=O)NCc2ccc(OC(C)C)cc2)c2c1c(C)nn2-c1cccc(F)c1	none (no result: HT1080 IDH1KD tx, MCF10A rerep, HT1080-NT tox, SW480 rereplic)
COc1ccc(-c2cc(C(=O)N3CCN(c4ccccc4)CC3)c3ccccc3n2)cc1	HT1080 IDH1KD tx 1.8µM, MCF10A rerep 13µM, HT1080-NT tox inconclusive, SW480 rereplic 1.8µM, KB-3-1 tox inconclusive, KB-V1 MDR tox 7.3µM
CCN(CC)CCn1nc2c3c(cccc3c1=O)-c1ccccc1-2	HT1080 IDH1KD tx 20.6µM, HT1080-NT tox 14.6µM, SW480 rereplic 9.2µM, KB-3-1 tox inconclusive, KB-V1 MDR tox 5.8µM
CC1C=CCC2C(=O)N(c3cccc(C(=O)N4CCN(c5ccc(F)cc5)CC4)c3)C(=O)C12 (stereo not given)	KB-V1 MDR tox 18µM
COc1cc2ccccc2ccc1=NO	MCF10A rerep inconclusive, SW480 rereplic inconclusive, KB-3-1 tox inconclusive, KB-V1 MDR tox 16µM
CCOC(=O)c1[nH]cnc1N=Nc1c(O)ccc2ccccc12	HT1080 IDH1KD tx 6.5µM, MCF10A rerep inconclusive, HT1080-NT tox 5.8µM, SW480 rereplic inconclusive, KB-V1 MDR tox inconclusive
CCOCCCn1c(SCC(=O)Nc2ccc(C(C)C)cc2)nc2c(sc3ccccc32)c1=O	none (no result: HT1080 IDH1KD tx, MCF10A rerep, HT1080-NT tox, SW480 rereplic)
